Source: PubChem BioAssay
SARS PLP yeast – blocks SARS-CoV papain-like protease in a yeast assay. S. cerevisiae expressing SARS-CoV PLpro, growth rescue. Potency, µM (doses to about 32.9 µM), hits mostly activators. 330,000 compounds, 0.19% hits. AID 485353; calls by dose curve; also: nearly all actives have a fitted effect of over 55% in size
Pf growth 48h – P. falciparum growth inhibition at 48 hours (one generation); P. falciparum luciferase growth in erythrocytes, 48 h; Potency, µM (doses to about 28.7 µM), usual class: inhibitors; 310,000 compounds, 5.9% hits; AID 504832
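A one-generation exposure of luciferase-tagged malaria parasites in RPMI 1640/Albumax erythrocyte culture, 37 C and 5% CO2. Inhibition is inferred from decreased luminescence after adding detection reagent.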
Pf growth 96h – P. falciparum growth inhibition at 96 hour, primary screen for plastid delayed-death inhibitors; P. falciparum luciferase reporter growth, 96 h; Potency, µM (highest dose often 28.7 µM), most hits filed as inhibitors; 320,000 compounds, 6.9% hits
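Infected RBCs, 2% Hct / 0.05% parasitemia final; luciferase-reporter P. falciparum; cpd 96 h, 37 C, 5% CO2; luciferase detection reagent; luminescence.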
Sm TGR block – inhibitors of Schistosoma mansoni thioredoxin glutathione reductase; Q962Y6; purified TGR, DTNB reduction, TNB absorbance 405 nm; Potency, µM (doses to about 114 µM), hits mostly inhibitors; 360,000 compounds, 3% hits; AID 485364; also: nearly all actives have a fitted effect of over 60% in size
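Kinetic colorimetric format: TGR-catalysed, NADPH-driven DTNB reduction monitored via TNB absorbance. Enzyme dispensed at 20 nM; compound exposure 15 min at room temperature before reaction start.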
A number is an active result; . = inactive; ? = inconclusive; / = no result given; [ ] = another dose, or the depositor's remark. Most compounds without a hit are left out; they make up all but 12% or so of the library. Unless noted, calls follow the shape of the dose curve; as a rule, active = well fitted curve in the direction sought with a large enough effect; inconclusive = small, poorly fitted or top-dose-only effect, or another doubt; inactive = no such curve, though single readings can be large; an effect the other way counts as inactive or inconclusive.

SMILES	SARS PLP yeast	Pf growth 48h	Pf growth 96h	Sm TGR block
Cc1ccccc1-c1cc(C(=O)NCc2cccs2)nn1CC1CC(c2cccc([N+](=O)[O-])c2)=NO1 (stereo not drawn)	.	3.29µM	2.08µM	.
COc1ccc(C(=O)OCC(=O)NC(=O)NCc2ccccc2)cc1[N+](=O)[O-]	.	.	.	.
Fc1ccccc1C1CC(c2ccco2)=Nc2ccccc2S1 (stereo not drawn)	.	.	.	8.9µM
COc1ccccc1CN1C[C@@H]2C[C@@H](c3cccc(O)c3)N3CCC[C@@]23C1=O	.	?	.	.
COc1ccc(-n2ncc3c2CC(C)(C)CC3NC(=O)CCn2cncn2)cc1 (stereo not drawn)	.	.	?	.
O=C1/C(=C/C=C/c2ccco2)SC(=S)N1NS(=O)(=O)c1ccccc1	.	.	.	1.8µM
Cc1ccc(-c2nn(-c3ccccc3)c3[nH]c(=O)c(CNCCN(C)C)cc23)cc1	.	4.7µM	.	.
O=C1OC(/C(=C\Nc2cc(Cl)ccc2O)[N+](=O)[O-])c2ccccc21 (stereo not drawn)	.	10.4µM	?	.
COc1cccc(C(=O)Nc2ccc(-n3nncc3C(C)(C)C)cc2)c1	.	.	.	.
Cc1ccc(NC(=S)NC(=O)C2CCC2)cc1C	.	.	.	?
O=C(O)c1ccc(-c2ccccc2)[nH]c1=O	.	.	.	.
Cn1cnc(S(=O)(=O)N2CCC(C(=O)Nc3ccc(OC(F)(F)F)cc3)CC2)c1	/	/	/	.
COc1ccc2[nH]c3c(c2c1)CCN1C(=O)C(CC(=O)NCCC2=CCCCC2)C[C@H](C(=O)N2CCCCC2)[C@@]31CCc1ccccc1 (stereo partly drawn)	.	/	/	/
Cc1ccccc1OCC(=O)N/N=C/c1ccco1	.	.	.	.
CCOc1ccc(C(=O)CN2CCN(S(=O)(=O)c3ccc(F)cc3)CC2)cc1	.	?	.	25µM
Cc1cc(C)n(-c2nc(NCC3CCCO3)c3c4c(sc3n2)COC(C)(C)C4)n1 (stereo not drawn)	.	/	2.3µM	.
CCN1CCN(C(c2cccc(F)c2)c2c(O)cc(C)n(Cc3ccco3)c2=O)CC1 (stereo not drawn)	/	/	/	5µM
O=S(=O)(c1ccccc1)c1nc(-c2ccco2)oc1Nc1ccccc1	.	?	?	.
O=C(Nc1cccc(Cl)c1Cl)C1CC(=O)N(c2ccc(Br)cc2)C1 (stereo not drawn)	.	.	10.4µM	.
COc1ccc(C(CNC(=O)C(CCSC)NC(=O)c2ccccc2Cl)N2CCOCC2)cc1 (stereo not drawn)	.	.	.	.
O=C1S/C(=C\c2ccc(N3CCOCC3)o2)C(=O)N1Cc1c(F)cccc1Cl	.	?	11.7µM	2.82µM
O=C1c2cccnc2C(Nc2ccccc2Br)N1Cc1ccco1 (stereo not drawn)	.	.	.	22µM
COc1cc(O)c(C(CCN2CCCCC2)c2ccc(N(C)C)cc2)c(OC)c1 (stereo not drawn)	.	1.31µM	0.828µM	.
Cc1c(NC(C)c2cc(Cl)ccc2O)c(=O)n(-c2ccccc2)n1C (stereo not drawn)	.	/	.	?
COc1ccc(NC(=O)CSc2nnc3c4c(nc(-c5ccccc5)n23)CC(C)(C)OC4)cc1	.	.	?	.
SMILES	SARS PLP yeast	Pf growth 48h	Pf growth 96h	Sm TGR block
CCOC(=O)C1(Cc2cccc(Cl)c2)CCCN(C(=O)c2cc(C)on2)C1 (stereo not drawn)	.	.	.	.
CO[C@]12C(COC(N)=O)C3=C(C(=O)C(C)=C(N)C3=O)N1CC1NC12 (stereo partly drawn)	/	0.239µM	0.601µM	/
O=C(NCCc1ccc(Cl)cc1)c1ccc(CS(=O)Cc2ccc(Cl)cc2)o1 (stereo not drawn)	.	.	?	.
CCOc1cc(C(=O)Nc2ccc(NC(=O)c3cc4ccccc4o3)c(OC)c2)cc(OCC)c1OCC	/	/	/	.
N#Cc1ccc(NC(=O)Cn2cnc(S(=O)(=O)N3CCc4ccccc43)c2)cc1	.	.	12µM	.
CC1(S(=O)(=O)O)CC(=O)c2ccccc2C1=O (stereo not drawn)	.	14.7µM	1.65µM	.
COc1ccc(S(=O)(=O)c2ccc(OC)cc2)cc1	.	.	/	.
COc1ccc(CCNC(=O)c2cccc(NC(=O)CC3SC(N4CCCCC4)=NC3=O)c2)cc1OC (stereo not drawn)	?	12µM	?	.
Fc1ccccc1CNC(=S)NC1CCCCC1	.	.	4.1µM	.
Cc1ccc(C(=O)COC(=O)CNC(=O)c2ccccc2)s1	.	.	.	.
COc1cc(C2CC(=O)Oc3c(C(CCN4CCOCC4)c4ccc(N(C)C)cc4)c(OC)cc(OC)c32)cc(OC)c1OC (stereo not drawn)	.	12µM	?	.
CNCc1ccccc1Sc1cc(O)ccc1O	.	.	.	3.5µM
COc1ccc(OCc2nc(N)nc(Nc3ccccc3OC)n2)cc1	.	.	.	?
O=C1CN(C(=O)COc2ccccc2Cl)c2ccccc2N1	.	?	?	.
COc1cc(CNC2CCCCCCC2)ccc1OCC(N)=O	.	.	?	.
O=C(Cn1c(=O)n2nc(-c3ccccc3)nc2c2ccccc21)Nc1ccccc1C(F)(F)F	/	/	/	.
OC(COCc1ccc2c(c1)OCO2)CN1CCCCC1 (stereo not drawn)	.	.	11.7µM	.
CC1CN(C)CCC1OC(=O)c1ccccc1 (stereo not drawn)	.	.	2.1µM	.
COc1ccc(NC(=O)CCNS(=O)(=O)c2ccc(Cl)c([N+](=O)[O-])c2)cc1S(N)(=O)=O	.	?	?	35µM
Cc1ccc(S(=O)(=O)Nc2cccc(C(=O)N3CCN(c4ccccc4O)CC3)c2)cc1F	.	1.5µM	?	.
COc1cc(-c2nnc(COC(=O)CSc3cc(C)c4ccccc4n3)o2)cc(OC)c1OC	.	?	.	.
Cc1[nH]c2ccccc2c1C(C#N)(C#N)C1C(=O)c2ccccc2C1=O	.	?	?	45µM
COc1ccc(-c2csc3ncnc(N4CCN(Cc5ccccc5)CC4)c23)cc1	.	?	6.6µM	.
CCOC(=O)CNC(=O)C1(/C=C/c2ccccc2)CC(=O)N1c1ccc(OC)cc1 (stereo not drawn)	.	10µM	?	.
COc1cccc(N2CCN(C(=O)c3cc(-c4ccccc4)nc4c3cnn4C(C)C)CC2)c1	.	/	/	/
COc1ccc2c(c1)sc1ncc(C(=O)NCc3ccc(OC(C)C)cc3)c(=O)n12	/	/	/	.
CCOC(=O)c1c(NC(=S)NC)sc2c1CC(C)(C)SC2	.	4.1µM	.	10µM
COc1ccc(S(=O)(=O)N2CCOCC2)cc1NC(=O)COC(=O)CC1CC2CCC1C2 (stereo not drawn)	.	/	/	/
Cc1ccc(N2C(=O)c3ccccc3C2C(=O)c2ccc(C)c(C)c2O)cc1 (stereo not drawn)	.	?	5.2µM	4.5µM
CC(Oc1ccc(F)cc1Br)c1nc2ccccc2c(=O)[nH]1 (stereo not drawn)	.	9.3µM	?	.
